# Assay outcomes as filed in PubChem BioAssay.
# PLK1 PBD block = blocks phosphopeptide binding to human PLK1 polo-box domain; AID 720504; Potency, µM, inactives show max response, negative = inhibition, actives largely listed as inhibitors; P53350; 2.8% of 360,000 active; Plk1 PBD binding of FITC phosphopeptide, fluorescence polarization; further: series mostly up to about 57 µM; on the % scale 0 is the no-effect control and ±100 the full control effect; nearly all actives have a fitted effect of over 65% in size
# Target sequence (P53350 whole entry, looked up, the tested form may be a part): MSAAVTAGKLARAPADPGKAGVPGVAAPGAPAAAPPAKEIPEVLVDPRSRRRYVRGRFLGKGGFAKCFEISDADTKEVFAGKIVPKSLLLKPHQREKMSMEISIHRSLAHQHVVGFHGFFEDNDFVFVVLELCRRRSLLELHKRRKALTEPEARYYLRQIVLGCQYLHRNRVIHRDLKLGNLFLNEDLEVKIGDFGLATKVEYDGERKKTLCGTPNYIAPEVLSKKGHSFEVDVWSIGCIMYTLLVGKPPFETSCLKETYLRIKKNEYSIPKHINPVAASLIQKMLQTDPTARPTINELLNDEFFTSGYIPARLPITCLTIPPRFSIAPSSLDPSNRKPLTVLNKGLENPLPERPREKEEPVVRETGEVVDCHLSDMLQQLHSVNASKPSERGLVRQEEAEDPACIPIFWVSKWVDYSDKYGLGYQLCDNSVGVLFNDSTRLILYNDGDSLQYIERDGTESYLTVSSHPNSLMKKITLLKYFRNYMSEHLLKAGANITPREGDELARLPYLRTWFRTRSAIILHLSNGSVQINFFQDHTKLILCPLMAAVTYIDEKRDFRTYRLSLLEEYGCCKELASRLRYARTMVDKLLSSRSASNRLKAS
# Sfp PPTase inh = blocks B. subtilis Sfp PPTase activity; Q9F4F7; Biochemical Sfp PPTase activity, qHTS; Potency, µM, inactives show largest response in the series, negative = inhibition, most hits filed as inhibitors; 3.5% of 310,000 active;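 further: the enzyme is Sfp with the accession as filed and its product quenches rhodamine fluorescence; 0% = enzyme reaction without inhibitor and -100% = no enzyme wells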
#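 Compounds were incubated with enzyme (final 15 nM) for 15 min at room temperature before substrate addition started the reaction. Fluorescence at 525 nm excitation, 598 nm emission was recorded immediately and after 30 minutes.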
# JMJD2A Tudor = JMJD2A Tudor domain (human) inhibition; O75164; AlphaScreen JMJD2A-Tudor / H3K4me3 peptide binding; Potency, µM (highest dose often 114 µM), without a hit: at the highest dose activity change, negative = inhibition, hits mostly inhibitors; 4.4% of 390,000 active; AID 504339; further: on the % scale 0 is the no-effect control and ±100 the full control effect; nearly all actives have a fitted effect of over 50% in size
# G9a block = G9a (human) methyltransferase inhibition. 8.8% of 350,000 active. Q96KQ7. Potency, µM (top dose mostly 102 µM), inactives show at the highest dose activity, negative = inhibition, actives largely listed as inhibitors. G9a H3K9 monomethylation, AlphaScreen, 2 h. AID 504332; further: on the % scale 0 is the no-effect control and ±100 the full control effect; nearly all actives have a fitted effect of over 75% in size
#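 AlphaScreen read-out: biotin-H3K9 peptide (500 nM) methylation by 20 nM enzyme with 20 uM SAM, 2 h at room temperature after 15 min compound preincubation; anti-monomethyl H3K9 antibody plus donor/acceptor beads, 10 min dark.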
# BAZ2B inh = blocks human BAZ2B; 4.4% of 360,000 active; AlphaScreen BAZ2B-H3K14Ac peptide displacement; Q9UIF8; Potency, µM (highest dose often 114 µM), inactives show top-dose activity change, negative = inhibition, hits mostly inhibitors; further: on the % scale 0 is the no-effect control and ±100 the full control effect; nearly all actives have a fitted effect of over 60% in size
#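 Protein-peptide AlphaScreen: BAZ2B 50 nM, b-H3K14Ac 50 nM, 1x PBS pH 7.4 + 0.01% Tween-20. Preincubation 30 min RT; cpd 30 min RT (top 110 uM); beads 20 min RT, light-protected.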
# HP1b chromo inh = HP1-beta chromodomain-methylated histone interaction inhibition. 0.56% of 390,000 active. AID 540317. AlphaScreen HP1-beta / biotin-H3K9me3 peptide binding. Potency, µM (top dose mostly 114 µM), inactives show at the highest dose activity change, negative = inhibition, hits mostly inhibitors. P83916; further: nearly all actives have a fitted effect of over 70% in size
# Target sequence (P83916 whole entry, looked up): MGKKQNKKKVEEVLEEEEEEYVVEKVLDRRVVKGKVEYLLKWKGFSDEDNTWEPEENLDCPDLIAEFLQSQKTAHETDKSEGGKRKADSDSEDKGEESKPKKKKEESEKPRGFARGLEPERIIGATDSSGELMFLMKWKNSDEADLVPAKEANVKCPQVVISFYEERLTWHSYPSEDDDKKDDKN
#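 HP1-beta protein (50 nM final) preincubated 30 min at room temperature with biotinylated H3(1-18)K9me3 peptide (50 nM) in PBS pH 7.4, 0.01% Tween-20, then compound added for 30 min. AlphaScreen streptavidin donor/nickel chelate acceptor beads (10 ug/mL final), 30 min dark, luminescence read.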
# An asterisk follows results filed as active; ? = inconclusive; . = not tested or not shown; [ ] = another dose, or the depositor's remark. Sampled rows, rich in hits. Any-hit rate of the full collection: about 12%. The call rests on the fitted dose curve; in most records, active means well fitted curve in the direction sought with a large enough effect; inconclusive means small, poorly fitted or top-dose-only effect, or another doubt; inactive means no such curve, though single readings can be large; an effect the other way counts as inactive or inconclusive. Potency means the concentration at half of the fitted maximal effect.
SMILES,PLK1 PBD block,Sfp PPTase inh,JMJD2A Tudor,G9a block,BAZ2B inh,HP1b chromo inh
Cc1ccc2nc(/C(C#N)=C\c3ccc([N+](=O)[O-])o3)[nH]c2c1,-7.5%,13.1%,-15.1%,-9.8%,-5.5%,40.0%
C=C(C)C(=O)Nc1cccc(C2=NOC3(C2)C[C@H](C(N)=O)N(C(=O)c2ccccc2C(=O)c2ccccc2)C3)c1 (stereo not given in full),?,-4.2%,7.94µM*,?,10µM*,?
CC1CCCC(=C\c2ccccc2)/C1=N/O (stereo not given),26.7µM*,2.8%,?,9.9%[59 µM],3.0%,?
COc1ccc(-c2nc(CSCC(=O)N3CCC(C(N)=O)CC3)c(C)o2)cc1OC,-14.9%,-29.7%,-16.6%,44.7µM*,-8.4%,33.6%
Cc1nc2ccccc2oc1=O,.,-3.2%,.,.,.,.
CC(C)(C)c1ccccc1OCCCCN1CCCC1,-1.2%,8.7%,-6.5%,-8.0%,-0.4%,33.0%
CCOc1ccc(NC(=O)C2(c3cccs3)CCOCC2)cc1,.,.,-4.2%,9.9%[59 µM],-6.0%,-8.4%
O=C(O)CCc1ccc(-c2ccccc2)n1-c1cccc(C(=O)O)c1,-15.6%,70.8µM*,?,-11.9%[2.33 µM],?,14.7%
Cc1ccc(C(=O)Nc2ccc(Cl)cn2)cc1,2.5%,4.9%,4.3%,16.0%,-2.1%,27.9%
COc1ccc(-c2csc(Nc3ccccc3)[n+]2Cc2ccccc2)cc1,-1.5%,-15.1%,-3.4%,15.8µM*,.,?
S=c1[nH]nc(COc2ccccc2)n1/N=C/c1c(Cl)cccc1Cl,?,-14.5%,-11.4%,2µM*,2.0%,5.2%
O=C(Nc1nn[nH]n1)c1ccc(S(=O)(=O)N2CCCCC2)cc1,-1.8%,-23.1%,?,50.1µM*,70.8µM*,57.6%
CCC1Oc2ccc(C)cc2N(CC(=O)NC2CCCCC2)C1=O (stereo not given),1.9%,2.0%,-28.4%,6.2%,8.4%,-1.4%
CN(C)S(=O)(=O)c1cccc(NC(=S)N/N=C/C(c2ccccc2)c2ccccc2)c1,-12.8%,?,?,25.1µM*,0.7%,42.6%
COC(=O)c1c(SC)nc2ccccc2c1OCc1ccc(C)cc1C,.,.,125.6%,73.0%[59 µM],144.6%,122.6%
CCOc1cc(C2CC(=O)NC3=C2C(=O)C(C(=O)OC)C(C)C3)cc(Cl)c1O (stereo not given),-7.4%,5.0%,-27.9%,50.1µM*,?,5.5%
Cc1nc(N2CCOCC2)c2nc(-c3ccccc3)n(CC3CCN(C)CC3)c2n1,.,21.1%,.,.,.,.
Cc1ccc(Nc2c(-c3ccccn3)nc3cc(C)ccn23)cc1,-2.1%,0.7%,39.8µM*,?,15.8µM*,?
Cc1ccc(NC(=O)Nc2nnc(SCC(=O)N3CCC(C)CC3)s2)cc1,.,.,-10.1%,2.5%[59 µM],-20.8%,39.7%
COc1ccc(S(=O)(=O)Oc2cc(C(=S)N3CCOCC3)ccc2OC)cc1,?,-3.6%,-29.5%,35.5µM*,-25.8%,-7.7%
Cc1c(Cl)c([N+](=O)[O-])nn1CCCC(=O)Nc1ccc(Cl)cc1Cl,-15.7%,4.8%,-19.9%,9.9%,-26.0%,6.6%
COC(=O)C1=C(C)N=c2s/c(=C/c3ccoc3)c(=O)n2C1c1ccccc1 (stereo not given),-1.6%,79.4µM*,?,?,?,?
COc1ccc(-c2nc(-c3ccccn3)ncc2S(C)(=O)=O)cc1,-6.5%,15.6%,-16.2%,-2.4%,?,34.1%
N#Cc1c(-c2cccs2)nc(SCc2ccc(Cl)cc2)[nH]c1=O,21.2µM*,79.4µM*,?,-24.6%,?,-28.0%
CC(=O)Cc1cc(=O)c2c(C)cc(O)c(C3OC(CO)C(O)C(O)C3O)c2o1 (stereo not given),-2.9%,8.5%,-6.1%,-3.2%[12.7 µM],-28.2%,39.6%
SMILES,PLK1 PBD block,Sfp PPTase inh,JMJD2A Tudor,G9a block,BAZ2B inh,HP1b chromo inh
C/C(CCc1ccc2c(c1)OCO2)=N\N=C1\NC(=O)CC(C(=O)Nc2ccc(Cl)cc2)S1 (stereo not given),-1.9%,18.9%,-27.9%,12.7%,-28.4%,14.9%
COC(=O)c1ccc(OCC(O)CN2CCN(C(=O)c3ccco3)CC2)c(OC)c1 (stereo not given),-17.5%,14.9%,-10.5%,9.6%,-23.1%,35.5%
CSc1nc2[nH]c(=O)n(O)c(=O)c2n1Cc1ccccc1,-5.8%,.,3.16µM*,.,.,-15.3%
CC1(C)CCN2CCC(C)(C)c3c(O)ccc1c32,-11.5%,20µM*,56.2µM*,10µM*,44.7µM*,?
O=C(CSc1n[nH]c(-c2ccncc2)n1)Nc1ccccn1,-14.0%,-10.6%,56.2µM*,?,?,19.2%
CC(C)CCC1CC(CSC(=N)N)OC1=O (stereo not given),-14.5%,-16.3%,-12.2%[57.1 µM],6.2%[59 µM],0.1%,61.6%
CCCOc1ccc(-c2csc3nc[nH]c(=O)c23)cc1,-1.7%,-4.2%,-8.5%,.,-2.3%,39.3%
COc1cccc(C(=O)Oc2ccccc2/C=C\C(=O)c2cc3ccccc3o2)c1,-13.5%,?,-30.8%,11.2µM*,?,5.7%
N#Cc1cc(N2CCCCC2)c([N+](=O)[O-])cc1C#N,-13.2%,-11.5%,2.4%,2.4%,-12.3%,47.8%
CC(=O)OCC1OC(Oc2cc(OC(C)=O)c3c(=O)cc(-c4ccc(OC(C)=O)cc4)oc3c2)[C@@H](OC(C)=O)C(OC(C)=O)C1OC(C)=O (stereo not given in full),.,26.3%,.,.,.,.
Cn1c(=O)[nH]c(=O)c2c1nc(CN1CCN(c3ccccc3)CC1)n2Cc1c(F)cccc1Cl,.,.,-15.6%,?,-8.5%,22.6%
O=C(Nc1nc(-c2ccc(Cl)s2)cs1)c1ccncc1,-15.3%,-2.8%,-19.0%,?,-18.7%,18.1%
COc1ccc(N2CCN(C(=O)CCC(=O)N3CC(C)Oc4ccc(C)cc43)CC2)cc1 (stereo not given),-7.9%,4.1%,?,44.7µM*,39.8µM*,-19.3%
Cc1cc(=O)n(Cc2ccc(F)cc2Cl)c2c1c(C)nn2C,.,.,-2.0%,13.6%[59 µM],-0.4%,45.6%
COc1ccc(OC)c(C(=O)/C=C/c2cccnc2)c1,-12.0%,-28.2%,-8.2%,50.1µM*,-40.5%,35.2%
O=C(O)CCc1ccc(-c2ccc(Br)cc2)n1-c1cccc(O)c1,-26.5%,-6.6%,?,44.7µM*,?,?
CCOC(=O)c1c(C)[nH]c(C(=O)COC(=O)c2ccc(F)c(S(=O)(=O)N3CCOCC3)c2)c1C,26.7µM*,-10.6%,17.1%[11.4 µM],-5.8%[59 µM],17.5%,1.7%
COc1ccc(/C=C/C(=O)C2C(=O)C=C(C)OC2=O)cc1O (stereo not given),-12.1%,5.3%,-22.6%,-22.8%[59 µM],50.1µM*,-17.2%
CCOC(=O)c1ccc(N2C(=O)c3[nH]nc(-c4ccc(OCC)cc4)c3C2c2cccs2)cc1 (stereo not given),.,.,-14.0%,-7.8%[59 µM],.,30.8%
O=S(=O)(NCc1ccccn1)c1cc(C(F)(F)F)ccc1Cl,1.0%,-11.5%,-10.3%,?,-19.2%,26.4%
O=C(Oc1ccc(/C=N/O)cc1)c1ccccc1Cl,-7.8%,-8.7%,-4.2%,?,-26.4%,38.5%
